Reference: PubChem BioAssay (NCATS)
Inconclusive results are not listed. Calls of active or inactive are those of the source. Unless noted, calls follow the shape of the full dose curve.

What was measured:
[1] = molecular target: Estrogen receptor (Homo sapiens) (UniProt P03372); assay: qHTS assay for small molecule antagonists of estrogen receptor alpha signaling (AID 588513; active = well fitted curve in the direction sought with a large enough effect in the signal ratio, with a control signal flat, not every such curve was filed as active; the % refers to the signal ratio; also: % is scaled to controls: 0 for no effect and ±100 for the full control effect)
Sequence of Estrogen receptor (Homo sapiens) (P03372 whole entry, looked up): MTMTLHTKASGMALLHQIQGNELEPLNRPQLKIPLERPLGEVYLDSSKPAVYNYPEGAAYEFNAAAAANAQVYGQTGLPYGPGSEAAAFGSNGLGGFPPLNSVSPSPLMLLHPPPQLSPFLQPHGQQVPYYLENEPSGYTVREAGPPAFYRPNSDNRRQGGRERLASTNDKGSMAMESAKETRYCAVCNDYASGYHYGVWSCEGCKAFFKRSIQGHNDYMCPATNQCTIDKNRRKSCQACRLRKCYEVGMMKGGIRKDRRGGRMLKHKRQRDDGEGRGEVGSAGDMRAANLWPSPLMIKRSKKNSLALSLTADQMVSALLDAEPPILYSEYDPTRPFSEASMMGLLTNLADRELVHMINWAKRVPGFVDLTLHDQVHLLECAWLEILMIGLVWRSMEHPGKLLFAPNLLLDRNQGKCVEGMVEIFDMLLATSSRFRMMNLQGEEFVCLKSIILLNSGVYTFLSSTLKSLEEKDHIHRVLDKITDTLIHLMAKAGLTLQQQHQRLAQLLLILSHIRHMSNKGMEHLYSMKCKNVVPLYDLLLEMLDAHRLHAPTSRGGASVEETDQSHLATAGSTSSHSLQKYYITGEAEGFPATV
In short: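 Beta-lactamase reporter, antagonist mode, HEK 293 GripTite cells; 0.5nM E2 stimulus, 18 h, 37 C; CCF4 dye 2 h RT; fluorescence. IC50 and efficacy from Hill fits, normalized to E2 and DMSO.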

[2] = molecular target: Estrogen receptor (Homo sapiens) (UniProt P03372); assay: qHTS assay for small molecule agonists of estrogen receptor alpha signaling (AID 588514);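 also: 0% = vehicle only and 100% = reference agonist; nearly all actives have a fitted effect of over 70% in size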
In short: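 ER-alpha-UAS-bla GripTite HEK293 cells, 5000/well in 2% charcoal/dextran-stripped FBS medium, treated with compound titrations 18 h at 37 C. CCF4 beta-lactamase read by fluorescence after 2 h RT; normalised to 20 nM 17-beta-estradiol (100%) and DMSO (0%), Hill fit for EC50 and efficacy.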

[3] = qHTS assay for small molecule antagonists of peroxisome proliferator-activated receptor delta signaling (AID 588535); settings: HEK293T PPARd-UAS-bla, beta-lactamase FRET ratio, 18 h; 460 nm channel;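 also: cells co-treated with a PPAR-delta agonist as stimulator during compound exposure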
In short: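 HEK293T PPAR-delta-UAS-bla cells, 4000/well, 2% charcoal/dextran FBS; 5 h 37 C; cpd titration; 18 h 37 C; CCF4 2 h RT; FI 460/530 nm; Hill fit → IC50, efficacy.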

[4] = molecular target: Vitamin D3 receptor (Homo sapiens) (UniProt P11473); assay: qHTS assay for small molecule agonists of vitamin D receptor signaling (AID 588543);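 also: 0% = DMSO basal and 100% = reference agonist control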
Sequence of Vitamin D3 receptor (Homo sapiens) (P11473 whole entry, looked up): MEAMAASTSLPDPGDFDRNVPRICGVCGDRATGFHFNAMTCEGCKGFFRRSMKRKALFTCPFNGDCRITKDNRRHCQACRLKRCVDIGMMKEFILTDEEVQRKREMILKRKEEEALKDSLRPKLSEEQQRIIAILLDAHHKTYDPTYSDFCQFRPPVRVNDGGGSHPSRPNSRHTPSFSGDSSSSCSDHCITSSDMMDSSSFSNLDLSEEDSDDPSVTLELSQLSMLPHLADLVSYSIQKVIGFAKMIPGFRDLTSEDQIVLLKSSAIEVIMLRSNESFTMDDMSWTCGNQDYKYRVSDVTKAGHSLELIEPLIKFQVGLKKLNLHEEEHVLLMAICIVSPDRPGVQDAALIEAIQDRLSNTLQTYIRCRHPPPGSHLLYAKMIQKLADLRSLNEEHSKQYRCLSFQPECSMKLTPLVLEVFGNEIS
In short: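 β-lactamase reporter, VDR-UAS-bla HEK293T, agonist mode. Cells plated 5 h at 37 °C, compound titration 16 h at 37 °C, CCF4 dye 2 h RT, ratio 460/530 nm. Hill fit → EC50, efficacy vs 50 nM 1α,25-(OH)2D3.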

[5] = qHTS assay for small molecule agonists of retinoid X receptor alpha signaling (AID 588544); settings: HEK293T RXRa-UAS-bla, beta-lactamase reporter, 18 h; 530 nm emission;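 as to activation: 0% = DMSO basal wells and 100% = reference agonist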
[6] = molecular target: Retinoic acid receptor RXR-alpha (Homo sapiens) (UniProt P19793); assay: as above
Sequence of Retinoic acid receptor RXR-alpha (Homo sapiens) (P19793 whole entry, looked up): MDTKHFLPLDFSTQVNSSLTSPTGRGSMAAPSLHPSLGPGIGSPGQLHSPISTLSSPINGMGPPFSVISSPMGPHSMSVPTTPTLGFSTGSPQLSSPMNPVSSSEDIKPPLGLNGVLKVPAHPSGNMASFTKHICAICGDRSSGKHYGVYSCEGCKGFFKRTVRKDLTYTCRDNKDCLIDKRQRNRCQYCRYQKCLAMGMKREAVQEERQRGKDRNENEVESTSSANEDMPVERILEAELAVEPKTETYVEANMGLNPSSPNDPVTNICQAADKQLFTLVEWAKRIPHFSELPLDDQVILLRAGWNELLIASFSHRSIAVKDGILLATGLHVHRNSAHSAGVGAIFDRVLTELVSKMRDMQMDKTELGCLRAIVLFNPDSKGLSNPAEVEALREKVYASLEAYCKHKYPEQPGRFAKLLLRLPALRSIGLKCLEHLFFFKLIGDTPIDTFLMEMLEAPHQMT

[7] = molecular target: Thyroid hormone receptor beta (Homo sapiens) (UniProt P10828); assay: qHTS assay for small molecule agonists of thyroid hormone receptor beta signaling (AID 588545)
Sequence of Thyroid hormone receptor beta (Homo sapiens) (P10828 whole entry, looked up): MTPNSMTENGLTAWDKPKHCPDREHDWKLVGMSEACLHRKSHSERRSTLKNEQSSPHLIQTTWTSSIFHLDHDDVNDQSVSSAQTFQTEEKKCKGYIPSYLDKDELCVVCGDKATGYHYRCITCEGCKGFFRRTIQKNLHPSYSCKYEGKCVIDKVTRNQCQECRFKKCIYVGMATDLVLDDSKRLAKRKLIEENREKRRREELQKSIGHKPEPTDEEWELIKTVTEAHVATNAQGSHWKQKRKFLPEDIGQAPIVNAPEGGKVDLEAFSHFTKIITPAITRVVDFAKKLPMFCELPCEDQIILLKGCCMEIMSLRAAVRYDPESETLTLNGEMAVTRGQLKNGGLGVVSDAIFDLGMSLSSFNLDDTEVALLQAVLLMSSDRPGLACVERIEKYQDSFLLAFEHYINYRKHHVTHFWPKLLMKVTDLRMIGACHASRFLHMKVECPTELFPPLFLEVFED
In short: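 Cells (2500/well) were seeded, incubated 4 hrs at 37 C, dosed with a compound series, incubated 18 hrs, loaded with CCF4 dye for 2 hrs at RT, then read for fluorescence. Data were scaled between DMSO (0%) and 10 nM T3 (100%).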

[8] = qHTS assay for small molecule antagonists of retinoid X receptor alpha signaling (AID 588546; active = well fitted inhibition curve with a large enough effect in the signal ratio, with a control signal flat, not every such curve was filed as active; the % refers to the signal ratio;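 also: cells stimulated with 9-cis-retinoic acid as agonist; % is scaled to controls: 0 for no effect and ±100 for the full control effect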); settings: HEK293T RXRa-UAS-bla, beta-lactamase ratio, antagonist mode; measured here: W530 green channel, cytotoxicity proxy
In short: (§1)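 Beta-lactamase reporter inhibition, read as CCF4 fluorescence ratio (ex 405, em 460/530 nm) after 2 h at RT. HEK293T UAS-bla cells, 2500/well, were stimulated with 9-cis-RA at 500 or 100 nM final alongside test compound for 18 h at 37 C.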

[9] = molecular target: Retinoic acid receptor RXR-alpha (Homo sapiens) (UniProt P19793); assay: as above; settings: HEK293T RXRa-UAS-bla, beta-lactamase ratio, antagonist mode
In short: as §1

[10] = qHTS assay for environmental chemicals that activate the Aryl hydrocarbon Receptor (AhR) signaling pathway (AID 651777; active = well fitted curve in the direction sought with a large enough effect; an effect the other way counts as inactive or inconclusive; also: % of control where 0% means no effect; nearly all actives have a fitted effect of over 15% in size); settings: 1A2-DRE human hepatoma cells, luciferase, 24 h; activation: stronger effect = higher value
In short: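 Human hepatoma 1A2-DRE cells, stably carrying a dioxin response element and CYP1A2 promoter driving luciferase, were exposed to compounds for 24 hr at 37 C and 5% CO2. Luciferase signal was then read after 30 min One-Glo at room temperature.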

[11] = molecular target: Peroxisome proliferator-activated receptor alpha (Homo sapiens) (UniProt Q07869); assay: qHTS assay for small molecule agonists of the peroxisome proliferator-activated receptor alpha (PPARalpha) signaling pathway (AID 651778; active = well fitted curve in the direction sought with a large enough effect; an effect the other way counts as inactive or inconclusive; also: % of control where 0% means no effect); settings: PathHunter PPARalpha complementation, chemiluminescence, 6 h; max response: stronger effect = higher value
Sequence of Peroxisome proliferator-activated receptor alpha (Homo sapiens) (Q07869 whole entry, looked up): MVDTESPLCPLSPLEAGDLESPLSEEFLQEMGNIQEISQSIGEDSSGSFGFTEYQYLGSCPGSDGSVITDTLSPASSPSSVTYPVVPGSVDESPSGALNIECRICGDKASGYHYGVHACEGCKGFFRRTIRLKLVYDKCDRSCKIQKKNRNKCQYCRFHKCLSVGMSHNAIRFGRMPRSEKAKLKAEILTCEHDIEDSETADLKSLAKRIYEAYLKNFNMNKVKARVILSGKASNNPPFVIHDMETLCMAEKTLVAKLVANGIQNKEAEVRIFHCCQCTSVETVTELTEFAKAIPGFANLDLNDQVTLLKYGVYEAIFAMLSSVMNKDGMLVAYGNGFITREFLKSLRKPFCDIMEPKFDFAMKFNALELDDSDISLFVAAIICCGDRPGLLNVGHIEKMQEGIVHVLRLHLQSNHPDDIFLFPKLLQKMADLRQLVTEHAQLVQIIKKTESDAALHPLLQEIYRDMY
In short: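 Chemiluminescence from complemented enzyme reported PPARalpha activation in cells after 6 hr of compound treatment at 37 C. The detection reagent was incubated for 60 min at room temperature, and compounds were scored as agonists.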

[12] = qHTS assay for small molecule agonists of the antioxidant response element (ARE) signaling pathway measured by Nrf2-dependant transcriptional activity (AID 720636; active = well fitted curve in the direction sought with a large enough effect in the repeat runs; an effect the other way counts as inactive or inconclusive; also: % of control where 0% means no effect)
In short: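 ARE-luc HepG2 cells carrying an Nrf2-responsive luciferase reporter were plated in medium with 1% dialyzed FBS, left 6 hr at 37 C to attach, then exposed to compound for 16 hr. Luciferase luminescence was read after ONE-Glo addition.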

[13] = qHTS assay for small molecule agonists of the antioxidant response element (ARE) signaling pathway measured by Nrf2-dependant transcriptional activity - cell viability counter screen (AID 720653; active = well fitted curve in the direction sought with a large enough effect in the repeat runs; an effect the other way counts as inactive or inconclusive; also: % is scaled to controls: 0 for no effect and ±100 for the full control effect); settings: ARE-bla HepG2 viability, CellTiter-Glo ATP luminescence, 16 h; max response: stronger effect = lower value
In short: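 Cytotoxicity counter screen: intracellular ATP quantified by CellTiter-Glo luminescence in the same ARE-bla HepG2 plates, after 16 h compound exposure and a 2 h beta-lactamase substrate step.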

[14] = qHTS assay for cell viability of HEK293 cells (AID 743288; active = well fitted curve in the direction sought with a large enough effect; an effect the other way counts as inactive or inconclusive; also: % is scaled to controls: 0 for no effect and ±100 for the full control effect; nearly all actives have a fitted effect of over 50% in size); settings: ATP luminescence (CellTiter-Glo), 18 h; max response: stronger effect = lower value
In short: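 Environmental chemicals tested in qHTS format against parental HEK293 cells; 18 h treatment, 37 C; read-out ATP luminescence (CellTiter-Glo), 30 min RT development.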

[15] = qHTS assay for cell viability of the p53RE-bla HCT-116 cell line (AID 743292; active = well fitted curve in the direction sought with a large enough effect; an effect the other way counts as inactive or inconclusive; also: % is scaled to controls: 0 for no effect and ±100 for the full control effect; nearly all actives have a fitted effect of over 55% in size)
In short: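 CellSensor p53RE-bla HCT-116 cells, 4,000/well, preincubated 5 h at 37 C, then exposed to compounds in DMSO for 16 h at 37 C. Viability read as CellTiter-Glo luminescence (intracellular ATP) after 30 min at room temperature.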

[16] = molecular target: Vitamin D3 receptor (Homo sapiens) (UniProt P11473); assay: qHTS assay for small molecule antagonists of vitamin D receptor signaling (AID 588541);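 also: receptor activated by calcitriol during compound treatment; series mostly up to about 77 µM; % is scaled to controls: 0 for no effect and ±100 for the full control effect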
In short: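 Antagonist-mode beta-lactamase reporter assay: HEK293T VDR-UAS-bla cells were exposed to titrated compound alongside 1-alpha,25-dihydroxyvitamin D3 at 3 nM final for 16 h. Values were normalized to the 50 nM agonist control and DMSO basal, with IC50 and efficacy from Hill equation fits.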

[17] = molecular target: Thyroid hormone receptor beta (Homo sapiens) (UniProt P10828); assay: qHTS assay for small molecule antagonists of thyroid hormone receptor beta signaling (AID 588547; active = well fitted inhibition curve with a large enough effect in the signal ratio, with a control signal flat, not every such curve was filed as active; the % refers to the signal ratio); settings: TR-UAS-bla HEK293, beta-lactamase ratio, antagonist mode, 18 h
In short: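 Inhibition of T3-driven (0.4nM final) beta-lactamase reporter activity was measured over 0.59 nM to 92 uM compound after 18 h at 37 C. The cells were GripTite HEK293 TR-UAS-bla in charcoal/dextran-stripped serum, with CCF4 ratio read-out and IC50 from Hill fits.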

[18] = qHTS assay for small molecule activators of the nuclear factor-kappa B (NF-kB) signaling pathway (AID 651749; active = well fitted activation curve with a large enough effect in the signal ratio; the % refers to the signal ratio; also: series mostly up to about 77 µM; % of control where 0% means no effect); settings: NF-kB-bla ME-180 cells, beta-lactamase FRET ratio, 16 h; activation: stronger effect = higher value
In short: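 Readout: beta-lactamase reporter driven by an NF-kB response element, detected fluorescently as loss of FRET. Cells were the ME-180 line, treated 16 hr at 37C with pin-transferred compound.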

[19] = molecular target: Nuclear receptor subfamily 1 group I member 2 (Rattus norvegicus) (UniProt Q9R1A7); assay: qHTS assay for small molecule activators of the rat pregnane X receptor (rPXR) signaling pathway (AID 651751; call rule not given here; also: 0% is about no effect); settings: rPXR reporter cells, luciferase (One-Glo), 24 h
Sequence of Nuclear receptor subfamily 1 group I member 2 (Rattus norvegicus) (Q9R1A7 whole entry, looked up): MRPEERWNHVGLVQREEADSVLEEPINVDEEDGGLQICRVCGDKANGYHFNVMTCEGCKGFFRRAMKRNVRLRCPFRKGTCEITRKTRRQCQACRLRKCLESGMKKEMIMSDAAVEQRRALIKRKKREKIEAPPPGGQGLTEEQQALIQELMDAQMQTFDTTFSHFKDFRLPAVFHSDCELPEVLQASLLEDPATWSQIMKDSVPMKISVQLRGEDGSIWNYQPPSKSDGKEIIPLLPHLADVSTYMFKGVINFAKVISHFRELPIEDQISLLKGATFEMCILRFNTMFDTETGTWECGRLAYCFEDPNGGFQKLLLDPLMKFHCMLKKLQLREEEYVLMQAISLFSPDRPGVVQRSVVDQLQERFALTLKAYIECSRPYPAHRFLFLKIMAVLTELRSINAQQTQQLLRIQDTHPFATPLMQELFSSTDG

[20] = qHTS assay for small molecule activators of the human pregnane X receptor (PXR) signaling pathway (AID 720659; call rule not given here; also: 0% is about no effect)

Cl[Si](Cl)(c1ccccc1)c1ccccc1
5.91%: max response [3]
-17.4%: max response [5]
-8.47%: max response [8]
inactive: Potency [1] | Potency [2] | outcome [4] | Potency [6] | Potency [7] | max response [9] -0.846% | activation [10] -1.05% | max response [11] 5.98% | Potency [12] | max response [13] -10.9% | max response [14] 1.19% | Potency [15]

CC(C)(C)C1CCC(O)CC1 (stereo unspecified)
-7.35%: max response [3]
-0.1%: max response [8]
inactive: Potency [1] | Potency [2] | Potency [16] | outcome [4] | Potency [7] | max response [9] 3.31% | activity change % (negative = inhibition) [17] -2.02% | activation [18] 0.471% | Potency [12] | max response [13] 2.04% | max response [14] 1.92% | Potency [15] | max response [19] 1.71% | outcome [20]

OC1CCCCCCCCCCC1
17.8%: max response [3]
inactive: Potency [1] | Potency [2] | Potency [6] | Potency [7] | max response [9] -4.46% | activation [18] 0.918% | activation [10] 1.93% | max response [11] -2.43% | Potency [12] | max response [14] -8% | Potency [15] | max response [19] -3.86% | outcome [20]
-1.99%: max response [8]
10.2%: max response [5]

OCCOCCOCCOCCO
-7.24%: max response [8]
inactive: Potency [1] | Potency [2] | Potency [16] | outcome [4] | Potency [6] | Potency [7] | max response [9] -5.67% | activation [18] -0.834% | max response [11] -1.11% | max response [14] -2.22% | Potency [15]
-5.22%: max response [3]
4.51%: max response [5]

C=CC(=O)OCC[N+](C)(C)C
1.33%: max response [5]
35.3%: max response [3]
inactive: Potency [1] | Potency [2] | Potency [16] | outcome [4] | Potency [6] | Potency [7] | max response [9] 1.59% | activity change % (negative = inhibition) [17] -9.01% | activation [10] 0.372% | max response [11] -0.129% | Potency [12] | max response [13] 1.86% | Potency [15] | max response [19] -0.896%
1.52%: max response [8]

O=C(OCC1CCC2OC2C1)C1CCC2OC2C1 (stereo unspecified)
-10.9%: max response [5]
inactive: Potency [1] | Potency [2] | Potency [16] | outcome [4] | Potency [6] | Potency [7] | max response [9] -6.03% | activity change % (negative = inhibition) [17] 1.74% | activation [18] 1.33% | activation [10] 1.05% | max response [11] 0.673% | Potency [12] | max response [14] -11.2% | Potency [15] | max response [19] 1.7% | outcome [20]
-2.67%: max response [3]
1.3%: max response [8]

C=Cc1ccccc1Br
inactive: Potency [1] | Potency [2] | Potency [16] | outcome [4] | Potency [6] | max response [9] -9.99% | activity change % (negative = inhibition) [17] -5.89% | activation [18] -1.27% | activation [10] 1.62% | Potency [12] | max response [13] -11.1% | max response [14] -11.7% | Potency [15] | max response [19] -0.877% | outcome [20]
-10.1%: max response [3]
-4.64%: max response [5]
1.9%: max response [8]

CCCCCCCCCCCCCO
inactive: Potency [1] | Potency [2] | Potency [16] | outcome [4] | Potency [6] | Potency [7] | max response [9] 3.57% | max response [14] -5.94% | Potency [15] | max response [19] 1.91% | outcome [20]
18.2%: max response [3]
-5.38%: max response [5]
-5.73%: max response [8]

CCOC(=O)CC(O)(CC(=O)OCC)C(=O)OCC
inactive: Potency [1] | Potency [2] | Potency [16] | outcome [4] | Potency [6] | max response [9] -3.42% | activity change % (negative = inhibition) [17] 13% | activation [18] -1.34% | activation [10] 0.341% | max response [11] 0.853% | Potency [12] | max response [13] -8.63% | max response [14] 3.07% | Potency [15] | max response [19] -0.162% | outcome [20]
-3.18%: max response [8]
-10.3%: max response [5]

C=CCCCCCCCCC=O
-4.83%: max response [8]
14.1%: max response [3]
-12%: max response [5]
inactive: Potency [1] | Potency [2] | Potency [16] | outcome [4] | Potency [6] | Potency [7] | max response [9] -16.9% | activity change % (negative = inhibition) [17] 19.2% | activation [18] -0.972% | activation [10] 0.287% | max response [11] -1.39% | Potency [12] | max response [13] 3.17% | max response [14] -14% | Potency [15] | max response [19] -2.8% | outcome [20]

CC(C)CCCCCOC(=O)CS
-0.354%: max response [5]
inactive: Potency [1] | Potency [2] | Potency [6] | Potency [7] | max response [9] -5.77% | activity change % (negative = inhibition) [17] -8.58% | activation [18] 3.32% | activation [10] -0.874% | max response [11] 0.461% | Potency [12] | max response [13] -0.966% | Potency [15] | max response [19] -1.37% | outcome [20]
-2.29%: max response [8]

O=C(Cl)c1cc(Cl)cc(Cl)c1
16%: max response [3]
inactive: Potency [1] | Potency [2] | Potency [16] | outcome [4] | Potency [6] | Potency [7] | max response [9] -11.9% | activity change % (negative = inhibition) [17] -10.7% | activation [18] -1.64% | max response [11] -3.03% | Potency [12] | max response [13] -8.26% | Potency [15] | max response [19] 2.44% | outcome [20]
-4.35%: max response [5]
3.33%: max response [8]

CCCCCCCCCCCCCc1ccccc1
inactive: Potency [1] | Potency [2] | Potency [16] | outcome [4] | Potency [6] | Potency [7] | max response [9] -2.52% | activity change % (negative = inhibition) [17] 11.3% | activation [18] -0.242% | activation [10] 2.83% | max response [11] -0.643% | Potency [12] | max response [13] -7.31% | max response [14] 4.66% | Potency [15] | max response [19] 0.527% | outcome [20]
-13.4%: max response [8]
-8.78%: max response [5]
21.6%: max response [3]
